From PubChem BioAssay come the findings set out here.

Test [1] can be described thus: small molecules captured by biotinylated probe aFSTL3 – biochemical, small-molecule microarray, fluorescence 635/667, stem cell growth factor project, primary screen (AID 1064).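 Further: measures binding of the biotinylated anti-FSTL3 antibody to printed compounds.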 The following applies: higher = more signal.
Test [2] in a line: binders from COS7 lysate, DM2A8 probe, primary screen, torsin A project, cell lysate, small-molecule microarray, fluorescence 635/667 (AID 1065). The following applies: higher = more signal, COS7 lysate expressing mutant human TOR1A.
A short description of test [3]: small molecules captured by biotinylated probe aFGF2 – biochemical, small-molecule microarray, fluorescence 635/667, stem cell growth factor project, primary screen (AID 1067).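 Further: measures binding of biotinylated aFGF2 protein to printed compounds on slides; z-score merges feature fluorescence and signal-to-noise across triplicate slides.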 The following applies: higher = more signal.
The nature of test [4]: small molecules captured by biotinylated probe aFGF10 – biochemical, small-molecule microarray, fluorescence 635/667, stem cell growth factor project, primary screen (AID 1071).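 Further: score merges 667 nm spot intensity and signal to noise from triplicate slides.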 The following applies: higher = more signal.
Test [5] has as its target Neurogenic locus notch homolog protein 2 (Homo sapiens) (UniProt Q04721). In words: small molecules binding Notch2 protein – biochemical, small-molecule microarray, 635 nm fluorescence, stem cell growth factors, primary screen (AID 1073). The following applies: higher = more signal.
Test [6] has as its target Pro-neuregulin-1, membrane-bound isoform (Homo sapiens) (UniProt Q02297). Kind of test: small molecules binding neuregulin-1 protein – biochemical, small-molecule microarray, fluorescence 635/667, psychiatric disease protein project, primary screen (AID 1075).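 Further: score combines 667 nm spot fluorescence with signal to noise.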 The following applies: NRG1 binding, 635 nm fluorescence, higher = more signal.
The subject of test [7] is Neuregulin-1 EGF-like domain. Kind of test: small molecules binding NRG1 EGF domain – biochemical, small-molecule microarray, 635 nm fluorescence, primary screen (AID 1081).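 Further: binding of the protein to compounds printed on small-molecule microarray slides.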 The following applies: higher = more signal.
Test [8] can be described thus: FRG1 expression reporter modulators in myotubes – cell-based, C2C12 myotubes, firefly/Renilla luciferase, luminescence, FRG1 inhibition for FSHD, primary screen (AID 1084). The following applies: FRG1 promoter luciferase, higher = more signal, called active from +8 up or from −8 down.
Test [9] is described as follows: small molecules captured by biotinylated probe aFST – biochemical, small-molecule microarray, fluorescence 635/667, stem cell growth factor project, primary screen (AID 1086).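 Further: score merges 667 nm fluorescence with signal-to-noise of each printed compound spot.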 The following applies: higher = more signal.
The nature of test [10]: binders of probe aHhip on microarray, primary screen, stem cell growth factor project, biochemical, small-molecule microarray, fluorescence 635/667 (AID 1087).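 Further: score merges spot fluorescence at 667nm with spot signal to noise ratio.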 The following applies: higher = more signal.
Test [11] deals with PRMT1 (protein arginine N-methyltransferase 1). In words: small molecules binding arginine methyltransferase PRMT1 – biochemical, small-molecule microarray, 635 nm fluorescence, primary screen (AID 1088).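 Further: binding of Prmt1 protein to compounds spotted on small-molecule microarray slides.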 The following applies: higher = more signal.
Test [12] can be described thus: growth effects on S. cerevisiae YJM789 – YJM789 clinical isolate, OD600, 24 h, basal, primary screen (AID 1089).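 Further: growth of clinical yeast isolate S. cerevisiae YJM 789 seeded 1000 cells per well; test concentration not given here.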 The following applies: higher = more signal, called active from +8 up or from −8 down.
Test [13] in a line: S. pombe growth modifiers, basal conditions – strain 972, OD600, 24 h, no modulator, primary screen (AID 1090).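 Further: basal condition with compound alone and no growth modifier present; test concentration not given here.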 The following applies: S. pombe 972 growth, higher = more signal, called active from +8 up or from −8 down.
Test [14] can be described thus: budding yeast growth modifiers under rapamycin – strain BY4716, OD600, 96 h, primary screen (AID 1091). Further: test concentration not given here. The following applies: S. cerevisiae BY4716 + rapamycin, higher = more signal, called active from +8 up or from −8 down.
Test [15] deals with Torsin-1A-interacting protein 2 (Homo sapiens) (UniProt Q8NFQ8). Kind of test: small molecules binding lysate-expressed LULL1 – cell lysate, human LULL1 lysate, 635/667 nm fluorescence, primary screen (AID 1092).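 Further: probe is lysate of COS7 cells overexpressing human LULL1; score merges per-feature 667 nm fluorescence with signal-to-noise.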 The following applies: small-molecule microarray, hLULL1 lysate binding, 635 nm fluorescence; higher = more signal.
The nature of test [16]: optical density change of DRC41 E. coli – strain DRC41, OD650, 24 h, E. coli filamentation project, primary screen (AID 1093).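 Further: MC1000 strain lacking acrAB efflux and sulA so SOS filamentation is blocked; test concentration not given here.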 The following applies: E. coli DRC41 growth, higher = more signal, called active from +8 up or from −8 down.
A short description of test [17]: probe aLefty2 binding to arrayed compounds – biochemical, biotinylated probe, 635/667 nm fluorescence, primary screen (AID 1094).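 Further: score merges spot fluorescence near 667 nm with spot signal-to-noise ratio.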 The following applies: small-molecule microarray, higher = more signal.
Test [18] relates to Noggin (protein binding on small-molecule microarray). In words: small molecules binding Noggin protein – biochemical, 635/667 nm fluorescence, primary screen (AID 1095).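 Further: score merges 667 nm feature fluorescence with signal to noise over triplicate slides.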 The following applies: 635 nm fluorescence, higher = more signal.
The target in test [19] is Neurogenic locus notch homolog protein 3 (Homo sapiens) (UniProt Q9UM47). In words: small molecules binding NOTCH3 protein – biochemical, 635/667 nm fluorescence, primary screen (AID 1096). The following applies: small-molecule microarray, 635 nm fluorescence, higher = more signal.
A short description of test [20]: probe aEGFR binding to arrayed compounds – biochemical, biotinylated probe, 635/667 nm fluorescence, primary screen (AID 1097).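 Further: probe is a biotinylated anti-EGFR antibody binding compounds printed on slides; score combines fluorescence near 667 nm and signal to noise of each spot.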 The following applies: small-molecule microarray, higher = more signal.

Calls of active or inactive are those of the source.

Sequence of Neurogenic locus notch homolog protein 3 (Homo sapiens) (Q9UM47 whole entry, looked up): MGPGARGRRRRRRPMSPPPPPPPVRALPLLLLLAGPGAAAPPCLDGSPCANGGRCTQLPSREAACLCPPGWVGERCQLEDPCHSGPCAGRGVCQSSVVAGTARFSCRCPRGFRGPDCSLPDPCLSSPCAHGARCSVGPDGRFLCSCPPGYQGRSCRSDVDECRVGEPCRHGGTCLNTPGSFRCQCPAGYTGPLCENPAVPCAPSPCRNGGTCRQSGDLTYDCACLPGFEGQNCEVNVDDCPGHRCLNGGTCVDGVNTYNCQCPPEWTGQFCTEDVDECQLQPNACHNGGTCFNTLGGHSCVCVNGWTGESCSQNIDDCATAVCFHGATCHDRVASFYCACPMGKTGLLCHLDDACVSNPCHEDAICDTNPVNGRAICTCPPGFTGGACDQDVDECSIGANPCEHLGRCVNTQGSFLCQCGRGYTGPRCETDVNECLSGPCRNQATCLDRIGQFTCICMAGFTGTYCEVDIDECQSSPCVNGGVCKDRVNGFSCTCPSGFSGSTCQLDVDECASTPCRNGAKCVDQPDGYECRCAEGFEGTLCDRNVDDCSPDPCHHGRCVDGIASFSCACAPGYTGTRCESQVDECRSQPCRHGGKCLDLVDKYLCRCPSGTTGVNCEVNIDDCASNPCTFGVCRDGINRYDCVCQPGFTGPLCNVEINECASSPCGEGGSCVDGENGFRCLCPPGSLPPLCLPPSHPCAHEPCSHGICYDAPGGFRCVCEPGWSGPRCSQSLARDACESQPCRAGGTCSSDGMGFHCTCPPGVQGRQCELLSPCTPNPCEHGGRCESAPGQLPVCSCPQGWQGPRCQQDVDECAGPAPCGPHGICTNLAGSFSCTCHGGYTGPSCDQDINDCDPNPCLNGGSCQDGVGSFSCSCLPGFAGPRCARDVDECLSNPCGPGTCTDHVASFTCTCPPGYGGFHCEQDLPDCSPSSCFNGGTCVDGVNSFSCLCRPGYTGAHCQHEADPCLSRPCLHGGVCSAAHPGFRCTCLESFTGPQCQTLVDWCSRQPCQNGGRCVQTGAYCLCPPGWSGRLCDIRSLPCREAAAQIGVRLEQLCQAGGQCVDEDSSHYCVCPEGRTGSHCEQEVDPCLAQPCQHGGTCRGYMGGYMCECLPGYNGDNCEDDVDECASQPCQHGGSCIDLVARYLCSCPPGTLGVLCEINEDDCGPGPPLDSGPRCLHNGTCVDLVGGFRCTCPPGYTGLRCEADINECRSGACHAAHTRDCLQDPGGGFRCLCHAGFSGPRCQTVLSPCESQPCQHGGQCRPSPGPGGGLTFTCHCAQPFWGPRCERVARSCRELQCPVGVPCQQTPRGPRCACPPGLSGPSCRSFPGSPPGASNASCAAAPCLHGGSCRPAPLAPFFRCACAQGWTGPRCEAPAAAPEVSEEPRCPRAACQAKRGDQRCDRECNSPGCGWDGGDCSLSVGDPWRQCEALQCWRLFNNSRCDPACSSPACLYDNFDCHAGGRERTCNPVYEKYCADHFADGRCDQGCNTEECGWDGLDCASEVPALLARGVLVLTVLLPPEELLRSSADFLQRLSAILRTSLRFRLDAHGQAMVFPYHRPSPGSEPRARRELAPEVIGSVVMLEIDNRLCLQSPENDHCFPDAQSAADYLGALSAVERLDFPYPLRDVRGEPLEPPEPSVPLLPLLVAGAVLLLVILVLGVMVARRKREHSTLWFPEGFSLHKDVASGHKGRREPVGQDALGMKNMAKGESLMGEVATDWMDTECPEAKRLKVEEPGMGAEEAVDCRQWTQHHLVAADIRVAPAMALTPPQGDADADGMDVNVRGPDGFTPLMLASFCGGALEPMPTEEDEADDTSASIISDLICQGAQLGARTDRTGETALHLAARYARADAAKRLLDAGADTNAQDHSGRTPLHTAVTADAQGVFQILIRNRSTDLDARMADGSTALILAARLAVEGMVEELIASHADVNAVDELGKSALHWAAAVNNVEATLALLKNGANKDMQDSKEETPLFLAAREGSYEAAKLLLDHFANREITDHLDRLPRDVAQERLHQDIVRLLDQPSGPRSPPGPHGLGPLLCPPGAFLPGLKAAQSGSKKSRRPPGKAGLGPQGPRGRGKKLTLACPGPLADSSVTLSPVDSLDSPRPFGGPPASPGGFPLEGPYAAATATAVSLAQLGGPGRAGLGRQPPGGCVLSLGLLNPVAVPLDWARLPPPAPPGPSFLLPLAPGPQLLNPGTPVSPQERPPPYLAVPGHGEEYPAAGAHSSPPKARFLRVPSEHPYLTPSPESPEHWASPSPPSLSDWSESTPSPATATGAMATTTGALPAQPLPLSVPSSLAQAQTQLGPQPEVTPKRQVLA
Sequence of Pro-neuregulin-1, membrane-bound isoform (Homo sapiens) (Q02297 whole entry, looked up, the tested form may be a part, canonical isoform): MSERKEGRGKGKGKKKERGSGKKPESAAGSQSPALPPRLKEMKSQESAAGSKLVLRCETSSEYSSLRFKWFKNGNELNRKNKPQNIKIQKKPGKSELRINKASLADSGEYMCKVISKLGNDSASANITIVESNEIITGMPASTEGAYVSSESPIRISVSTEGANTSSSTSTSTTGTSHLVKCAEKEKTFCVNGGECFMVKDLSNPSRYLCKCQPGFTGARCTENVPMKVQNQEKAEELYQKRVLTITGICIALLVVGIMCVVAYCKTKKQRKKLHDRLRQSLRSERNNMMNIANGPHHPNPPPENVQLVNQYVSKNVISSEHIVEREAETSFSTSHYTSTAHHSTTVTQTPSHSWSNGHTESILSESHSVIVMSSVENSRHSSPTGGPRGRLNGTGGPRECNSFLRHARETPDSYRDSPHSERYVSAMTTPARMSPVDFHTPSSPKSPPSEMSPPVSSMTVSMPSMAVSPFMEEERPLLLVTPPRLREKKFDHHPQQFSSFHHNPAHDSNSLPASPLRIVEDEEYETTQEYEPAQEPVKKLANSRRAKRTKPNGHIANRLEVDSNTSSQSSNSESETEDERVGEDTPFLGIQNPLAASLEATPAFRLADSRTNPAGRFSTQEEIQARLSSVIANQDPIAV
Sequence of Torsin-1A-interacting protein 2 (Homo sapiens) (Q8NFQ8 whole entry, looked up): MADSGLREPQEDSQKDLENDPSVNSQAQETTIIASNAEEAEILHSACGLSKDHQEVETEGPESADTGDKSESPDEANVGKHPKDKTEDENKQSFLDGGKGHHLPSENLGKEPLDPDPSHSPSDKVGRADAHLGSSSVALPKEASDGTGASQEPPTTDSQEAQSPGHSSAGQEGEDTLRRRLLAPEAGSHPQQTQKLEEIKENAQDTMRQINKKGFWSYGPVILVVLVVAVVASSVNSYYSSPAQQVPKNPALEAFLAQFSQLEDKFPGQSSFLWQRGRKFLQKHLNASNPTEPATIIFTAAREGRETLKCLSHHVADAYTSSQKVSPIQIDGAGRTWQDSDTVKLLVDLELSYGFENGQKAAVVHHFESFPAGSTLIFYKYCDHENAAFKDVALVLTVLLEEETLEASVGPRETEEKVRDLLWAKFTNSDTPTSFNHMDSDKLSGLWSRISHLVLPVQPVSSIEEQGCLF

As to `CCN(CC)c1ccc(N2CC=CC34O[C@@H]5/C=C\CCC(C)OC(=O)C5[C@H]3C(=O)N(CCCCCO)[C@@H]4C2=O)cc1` (stereo not given in full), the composite z-score in [1] was -0.129; in [2] it was -0.474; in test [3], -0.103; in [4], -0.497; in test [5], -1.45; in test [6], -0.551. Further, the composite z-score is -0.506 in [7]; -0.284 in test [9]; -0.37 in test [10]; -0.895 in test [11]; -1.3 in test [15]; -0.283 in test [17]. The composite z-score in [18] was -0.663; in [19] it was -0.134; in test [20], -0.238. Besides, the z-score in test [8] was 0.376 (inactive); in test [12] it was 0.026 (inactive); in [13] it was -1.42 (inactive); in [14], -0.399 (inactive); in test [16], -0.374 (inactive).

Consider `C=CC1c2cc(O)c(OC)cc2CCN1Cc1cccc(OC(F)(F)F)c1` (stereo not given), for which the composite z-score in test [1] was 0.335; in test [2] it was -0.145; in [3], -0.103; in test [4], -0.605; in test [5], -0.137; in test [6], 1.59. For the same compound, the composite z-score in [7] is 1.1; in test [9], -0.108; in test [10] it was -0.268; in test [11], 1.22; in [15] it was 3.88; in test [17] it was -0.129. For the same compound, the composite z-score in test [18] was -0.0799; in [19], -0.344; in test [20], -0.125. Moreover, the z-score in test [8] was 0.385 (inactive); in [12], -26 (active); in test [13], -20.2 (active); in test [14] it was -3.13 (inactive); in [16], 0.148 (inactive).

As for `COc1ccc([C@H]2C[C@H]3C(I)=C[C@@H]2C(=O)[C@]32CO2)cc1`, the composite z-score in test [1] is -0.434; in test [2] it was 0.241; in test [3], -0.12; in test [4], 0.17; in test [5], 0.0021; in [6], -0.645. The composite z-score in test [7] was -0.571; in test [9], 0.169; in test [10], -0.0237; in test [11] it was -0.639; in [15], -0.83; in test [17] it was -0.161. The figures for the composite z-score in test [18], in test [19] and in test [20] were 0.387, 0.816 and -0.135, respectively. In addition, the z-score was 2.29 (inactive) in [8]; -1.61 (inactive) in test [12]; -15.3 (active) in [13]; -1.79 (inactive) in [14]; 1.6 (inactive) in test [16].

Take `COc1ccccc1CN1C(=O)c2ccccc2[C@@]2(Cc3ccccc3N(CCCN(C)C)C2=O)[C@@H]1c1ccc(CO)cc1`: the composite z-score in test [1] was -0.302; in [2], -0.252; in test [3] it was -0.0396; in test [4], -0.0231; in test [5], 0.137; in [6], -0.141. In addition, the composite z-score in test [7] was 0.0968; in [9], -0.201; in [10], -0.0645; in test [11], 0.557; in test [15], 0.425; in test [17], -0.247. Besides, the composite z-score in [18] is 0.395; in test [19], 0.0593; in test [20] it was -0.0612. The z-score was 0.0544 (inactive) in test [8]; 0.431 (inactive) in [12]; -1.23 (inactive) in test [13]; -1.35 (inactive) in test [14]; 0.276 (inactive) in [16].

On to `CC(C)CCC[C@@H](C)[C@H]1CC[C@@]2(C)C3=C(CC[C@]12C)[C@@]1(C)CC[C@H](OC(=O)c2ccc(C(F)(F)F)nc2)C(C)(C)C1CC3` (stereo not given in full), for which the composite z-score in test [1] is -0.438; in test [2] it was 0.441; in test [3] it was -0.103; in [4], 0.312; in test [5], 0.443; in [6] it was -0.323. The composite z-score in [7] is 0.198; in test [9], -0.108; in test [10], 0.223; in test [11], -0.431; in [15] it was 0.282; in test [17], -0.233. Also, the composite z-score was 0.52 in test [18], 0.483 in [19] and -0.1 in test [20]. Further, the z-score in [8] was -1.46 (inactive); in test [12], -1.64 (inactive); in [13] it was -0.769 (inactive); in test [14], -0.455 (inactive); in test [16], 3.05 (inactive).
